Screening results: PubChem BioAssay, several laboratories
This is a sample that favours compounds with a hit; in the whole collection about 3.4% have one here.
TMEM16A inh = inhibitors of mouse TMEM16A calcium-activated chloride channel; normalized B-score (activity score, 25-100; higher = stronger inhibition) at 10 µM; 310,000 tested, 1.2% active; Q8BHY3; HEK293 TMEM16A/YFP iodide influx fluorescence, ionomycin;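 active = ratio plate-corrected score three or more library SD toward inhibition, starting fluorescence score within five deviations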;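 note: score derived from kinetic fluorescence span divided by baseline fluorescence per well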
Target sequence (Q8BHY3 whole entry, looked up): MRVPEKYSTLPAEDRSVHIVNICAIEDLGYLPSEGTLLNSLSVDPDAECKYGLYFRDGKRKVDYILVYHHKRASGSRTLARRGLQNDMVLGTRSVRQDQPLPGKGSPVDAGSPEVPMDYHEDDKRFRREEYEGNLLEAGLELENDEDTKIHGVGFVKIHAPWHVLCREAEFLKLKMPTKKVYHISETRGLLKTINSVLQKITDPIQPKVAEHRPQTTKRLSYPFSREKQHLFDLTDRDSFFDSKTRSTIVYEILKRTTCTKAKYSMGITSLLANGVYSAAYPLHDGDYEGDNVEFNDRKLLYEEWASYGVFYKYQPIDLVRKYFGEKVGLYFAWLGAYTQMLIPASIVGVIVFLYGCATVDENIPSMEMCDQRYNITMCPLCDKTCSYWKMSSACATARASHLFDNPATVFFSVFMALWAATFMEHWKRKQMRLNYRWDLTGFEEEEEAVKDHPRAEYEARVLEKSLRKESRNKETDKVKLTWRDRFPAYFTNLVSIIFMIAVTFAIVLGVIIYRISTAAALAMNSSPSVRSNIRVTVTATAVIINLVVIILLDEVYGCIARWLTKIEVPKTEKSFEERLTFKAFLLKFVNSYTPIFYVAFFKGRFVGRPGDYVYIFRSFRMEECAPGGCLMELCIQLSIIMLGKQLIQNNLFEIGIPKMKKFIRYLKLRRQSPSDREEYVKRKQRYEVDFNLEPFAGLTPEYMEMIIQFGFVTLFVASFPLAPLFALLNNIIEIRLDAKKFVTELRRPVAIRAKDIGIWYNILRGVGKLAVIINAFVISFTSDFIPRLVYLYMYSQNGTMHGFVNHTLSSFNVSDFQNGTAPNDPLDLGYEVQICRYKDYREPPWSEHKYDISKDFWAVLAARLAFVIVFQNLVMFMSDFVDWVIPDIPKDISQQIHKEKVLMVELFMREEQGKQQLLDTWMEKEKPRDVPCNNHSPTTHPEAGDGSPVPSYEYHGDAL
NTR1 agonist = agonists of human neurotensin receptor NTR1 | P30989 | NTR1-U2OS beta-arrestin-GFP spot imaging, agonist mode | activation, % at 20 µM | 330,000 tested, 0.17% active | AID 493036;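 active = activation at or above 40% of the spot to cytoplasm intensity ratio, with at least 20 cells analyzed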
TMEM16A act = mouse TMEM16A channel activation, primary screen; Q8BHY3; HEK293 TMEM16A/YFP-H148Q/I152L, iodide quench fluorescence; active compounds read low; B-score at 10 µM; 340,000 tested, 0.3% active;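 active = fluorescence-ratio B-score plate-corrected deviation score at least 3 library SD below zero, with starting fluorescence score within 5 deviations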;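 note: channel opened by trigger with iodide after compound preincubation; score built on the fluorescence ratio of max minus min over baseline; more negative score means more quench and so TMEM16A activation or potentiation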
MEKK3 PB1 HTS = modulators (inhibitors or enhancers) of MEK5 binding to human MEKK3 PB1 domain; AID 1529; binding response (% of control), % at 10 µM; 290,000 tested, 1.4% active; Q99759; bead-based flow cytometry, Alexa488-MEK5 binding to MEKK3; actives lie on both sides; 0 = blocked by unlabeled MEK5, 100 = vehicle;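 active = binding response more than 3 SD above or below the average of its plate-row segment, actives on both sides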;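 note: Alexa488 bead fluorescence after subtracting the streptavidin-only scavenger bead signal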
MEKK2mut PB1 HTS = signal of MEK5 binding to mutant human MEKK2 PB1 domain | bead flow cytometry, Alexa488-MEK5 binding to MEKK2 mutant | percent response, % at 10 µM | 290,000 tested, 0.35% active | AID 1530; in the data active = percent response above about 24%, passing the limit was not always enough
MEKK2 WT-MEK5 = raises or lowers MEK5 binding to wildtype human MEKK2 PB1 domain. bead flow cytometry, Alexa488-MEK5 binding to MEKK2 WT; actives lie on both sides. binding response (% of control), % at 10 µM. 290,000 tested, 1.1% active; in the data active = binding response below about 67% or above about 130%
MEKK2wt confirm = raises or lowers MEK5 binding to wildtype human MEKK2, retest; shares compounds with MEKK3 PB1 HTS; bead flow cytometry, Alexa488-MEK5 binding to MEKK2 WT; actives lie on both sides; 5,900 tested, 2.4% active; binding response (% of control), % at 10 µM; AID 1892; in the data active = binding response below about 16% or above about 210%; inactive = in between
MEKK2mut-MEK5 = signal of MEK5 binding to mutant human MEKK2, retest. shares compounds with MEKK3 PB1 HTS. percent response, % at 10 µM. 5,900 tested, 2% active. AID 1893. bead flow cytometry, Alexa488-MEK5 binding to MEKK2 mutant; in the data active = percent response mostly above about 71%, no sharp cut-off; inactive = mostly below about 38%;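 note: higher means compound restores mutant binding toward wildtype level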
MEKK3-MEK5 inh = MEKK3-MEK5 PB1 inhibition, single concentration confirmation; shares compounds with MEKK3 PB1 HTS; bead flow cytometry, Alexa488-MEK5 binding to MEKK3; active compounds read low; binding response (% of control), % at 10 µM; 5,900 tested, 1.8% active; AID 1894;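 active = binding response below 72% of control, or above a set upper limit, though filed actives all read lower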;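 note: lower values mean stronger disruption of MEK5 binding to MEKK3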
Hits are given with their value; . = inactive; / = not tested or not shown; [ ] = remark or other dose.

SMILES	TMEM16A inh	NTR1 agonist	TMEM16A act	MEKK3 PB1 HTS	MEKK2mut PB1 HTS	MEKK2 WT-MEK5	MEKK2wt confirm	MEKK2mut-MEK5	MEKK3-MEK5 inh
CC(=O)ONC(=Nc1ccccc1)c1nonc1N	.	.	.	47[inhibitor]	.	.	.	.	.
Cc1ccc(N(CC(O)CON=C2c3ccccc3-c3ccccc32)S(C)(=O)=O)cc1 (centres undefined)	.	.	.	.	.	.	/	/	/
COc1ccc(CN2CNc3c(c(=O)n(C)c(=O)n3C)C2)cc1	.	.	.	.	.	.	/	/	/
CN1CCN(C(=O)C2CCC(=O)N(CCc3cccc(F)c3)C2)CC1 (centres undefined)	.	.	.	.	.	.	/	/	/
CC1=C(C(=O)N2CCOCC2)C(c2ccc(OC(F)F)cc2)NC(=S)N1c1ccccc1 (centres undefined)	.	.	.	.	.	.	/	/	/
Oc1[nH]c2ccccc2c1N=Nc1ccccn1	/	/	.	/	/	/	/	/	/
Cn1cc(C(=O)Nc2ccc(F)c(Cl)c2)cn1	.	.	.	.	.	.	/	/	/
COc1ccc(CCN2C(=O)CCC2(C)C(=O)NC2CCCC2)cc1OC (centres undefined)	.	.	.	35.0[inhibitor]	.	45.0[inhibitor]	.	.	.
Cn1c(CS(=O)Cc2c(Cl)cccc2Cl)nnc1SCc1ccc(Cl)cc1 (centres undefined)	.	.	.	34[inhibitor]	.	.	.	.	.
COc1ccc(C[C@H]2CN3C(=NC[C@@H]3C(C)C)N2CCNC(=O)c2ccc(C)c(Br)c2)cc1	.	.	.	.	.	154	.	.	.
Cc1cccc(N2CCN(C(=O)c3cc4c(=O)n(C)c5ccccc5c4n3C)CC2)c1C	.	.	.	.	.	.	/	/	/
CCCc1cc(C(=O)NNC(=S)Nc2cccc(C)c2)cs1	.	.	.	129.0	.	.	.	.	.
C#CCOCCOCCOCCNc1nc(N2CCN(C(=O)[C@H]([C@@H](C)CC)n3cc([C@@H](N)CC(C)C)nn3)CC2)nc(N2CCN(C(=O)[C@H](CCCCN)n3cc([C@@H](N)C(C)CC)nn3)CC2)n1 (some centres undefined)	.	.	.	.	.	146.0	.	.	.
CCOC(=O)C1CCN(C(=O)Nc2c(-c3ccccc3)noc2C)CC1	.	.	.	.	.	.	/	/	/
Oc1cccc(NC(=S)Nc2ccc(SC(F)F)cc2)c1	.	.	.	.	.	.	/	/	/
COc1ccc(-n2c(=O)c3ccccc3n(CC(=O)NCC3CCCO3)c2=O)cc1 (centres undefined)	.	.	.	.	.	.	/	/	/
CCC12CN3CC(CC)(CN(C1)C3c1c(O)ccc3ccccc13)C2=O (centres undefined)	/	/	.	.	.	.	/	/	/
CCOC(=O)Nc1ccc(S(=O)(=O)NC2CCCCC2)cc1	.	.	.	.	.	.	/	/	/
Cc1ccc(CNC(=O)C(=O)NCCC2=CCCCC2)cc1	.	.	.	72[inhibitor]	.	.	.	.	.
O=C(CC(Nc1ccccc1Cl)C(=O)O)c1ccccc1 (centres undefined)	.	.	.	130.0	.	.	.	.	.
Cc1ccc2[nH]c(C(=O)NCCN3CCCC3)cc2c1	.	.	.	.	.	137.0	.	.	.
O=C(NNC(=S)Nc1ccccc1)c1ccccc1[N+](=O)[O-]	.	.	.	5.0[inhibitor]	.	7.0[inhibitor]	.	.	.
CC(=O)c1cccc(NS(=O)(=O)c2ccc(N/C=C\C(=O)c3ccc(C)cc3)cc2)c1	.	.	.	.	.	.	/	/	/
CC(C)(Oc1ccc(Cl)cc1)C(=O)NCc1n[nH]c(=O)c2ccccc12	.	.	.	/	/	/	/	/	/
Cc1c(NC(=O)c2cccnc2C(=O)O)cccc1C(=O)O	.	.	.	.	.	.	/	/	/
SMILES	TMEM16A inh	NTR1 agonist	TMEM16A act	MEKK3 PB1 HTS	MEKK2mut PB1 HTS	MEKK2 WT-MEK5	MEKK2wt confirm	MEKK2mut-MEK5	MEKK3-MEK5 inh
OC(CN1CCCCC1)Cn1c2ccccc2c2cc(Br)ccc21 (centres undefined)	.	.	.	.	35.0	161.0	.	.	.
O=C(c1cc2ccccc2oc1=O)N(Cc1ccccc1)CC1CCCO1 (centres undefined)	.	.	.	.	.	.	/	/	/
O=C(CC1N=C2c3ccccc3N=C(SCc3ccc(F)cc3)N2C1=O)NCc1ccco1 (centres undefined)	.	.	.	2.0[inhibitor]	.	2.0[inhibitor]	.	.	.
CN(CC(=O)Nc1ccc(F)cc1)C(=O)c1cccc(S(=O)(=O)N2CCN(c3ccc(F)cc3)CC2)c1	.	.	.	/	/	/	/	/	/
CCOC(=O)C(NC(=O)c1ccccc1)(OCc1ccccc1)C(F)(F)F (centres undefined)	.	.	.	159.0	.	.	.	.	.
O=C(CN1C(=O)/C(=C\c2cccc(Br)c2)Oc2ccccc21)NCC1CCCO1 (centres undefined)	.	.	.	.	.	.	/	/	/
COc1cccc(NC(=O)C(C)OC(=O)c2n[nH]c3ccccc23)c1 (centres undefined)	/	.	.	/	/	/	/	/	/
Cc1oc(C(C)(C)C)cc1C(=O)Nc1ccc(N2CCOCC2)cc1	.	.	.	.	.	.	/	/	/
CCc1ccc(NC(=O)C2CCN(S(=O)(=O)c3cccs3)CC2)cc1	.	.	.	.	.	.	/	/	/
CN(C)C(=O)NCc1ccc(S(N)(=O)=O)cc1	.	.	.	39.0[inhibitor]	.	.	.	.	.
CCN(CC)CCNC(=O)c1ccc(NC(=O)c2ccc(F)cc2)cc1	.	.	.	.	.	.	/	/	/
CSc1ccccc1OCc1cc(C(=O)N2CCSCC2)no1	.	.	.	.	.	.	/	/	/
CCOC(=O)c1cnc2cc(C)nn2c1C	.	.	.	74[inhibitor]	.	.	.	.	.
O=C(O)c1ccc(N=NNc2cccc([N+](=O)[O-])c2)cc1	.	.	.	.	.	.	/	/	/
O=C(Cc1ccc(S(=O)(=O)N2CCOCC2)s1)Nc1ccc(S(=O)(=O)N2CCCCC2)cc1	.	.	.	/	/	/	/	/	/
S=C(Nc1ccccc1Cl)NC1CCN(Cc2ccccc2)CC1	.	.	.	69[inhibitor]	.	.	.	.	.
COc1ccc(CNCCCSc2ncccn2)cc1OC	.	.	.	.	30.0	.	.	.	.
C/C(=N\Nc1nc2ccccc2s1)c1ccc(Br)s1	.	.	.	.	.	138.0	.	.	.
COc1ccc(NC(=O)c2nc[nH]c2C(=O)NCC(=O)OC(C)(C)C)cc1	.	.	.	50.0[inhibitor]	.	.	.	.	.
CC(Oc1ccccc1)C(=O)N=C1SC2CS(=O)(=O)CC2N1CCc1ccccc1 (centres undefined)	.	.	.	.	.	.	/	/	/
